Screening results (PubChem)
AID inh: inhibitors of human activation induced cytidine deaminase | Q9GZX7 | AID deamination FRET fluorescence, UDG-coupled, 4 h | Potency, µM (titrated, usually from 115 µM), usual class: inhibitors | hit rate 0.32% among 91,000 | AID 1347428; further: nearly all actives have a fitted effect of over 25% in size
Target sequence (Q9GZX7 whole entry, looked up): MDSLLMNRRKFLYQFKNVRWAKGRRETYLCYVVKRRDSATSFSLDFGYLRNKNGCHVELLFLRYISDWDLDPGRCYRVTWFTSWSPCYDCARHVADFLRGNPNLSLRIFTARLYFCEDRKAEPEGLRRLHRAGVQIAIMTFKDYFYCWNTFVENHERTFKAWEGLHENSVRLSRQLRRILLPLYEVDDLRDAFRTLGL
UDG counterscr: blocks uracil-DNA glycosylase in AID counter-screen; FRET deamination/UDG coupled assay, UDG read, 4 h; hit rate 0.14% among 91,000; AID 1347430; Potency, µM (series often up to 115 µM), for the others: at the highest dose activity change, negative = inhibition, actives largely listed as inhibitors; further: nearly all actives have a fitted effect of over 65% in size
* = called active by the depositor; i = inactive; ? = inconclusive; [ ] = another dose, or the depositor's remark. Compounds with a hit are over-represented: about 0.4% of the library has one in this group of screens. The call rests on the fitted dose curve; in most records, active means well fitted curve in the direction sought with a large enough effect; inconclusive means small, poorly fitted or top-dose-only effect, or another doubt; inactive means no such curve, though single readings can be large; an effect the other way counts as inactive or inconclusive. On the % scale 0 is the no-effect control and ±100 the full control effect; potency means the concentration at half of the fitted maximal effect.

SMILES | AID inh | UDG counterscr
O=C1CCCC2=C1C(c1ccc(C(F)(F)F)cc1)C1=C(N2)c2ccccc2C1=O (configuration not stated) | i | -1%
COc1cccc(CNC(=O)CC(c2ccc(C)cc2)N2Cc3ccccc3C2=O)c1 (configuration not stated) | ? | 2%
O=C(CNC(=O)N1CC(=O)Nc2ccccc21)Nc1ccc2c(c1)OCO2 | i | -7%
CCCCC1CCC(C(=O)NNC(=O)c2ccc(Br)cc2)CC1 (configuration not stated) | i | 3%
Cc1nc2nc(SCC(=O)NCc3ccccc3Cl)nn2c(C)c1Cc1ccccc1 | ? | 0%
N#C/C(=C\c1ccc(-c2ccc(Cl)c(C(=O)O)c2)o1)c1nc2ccccc2[nH]1 | 28µM* | -2%
O=C(/C=C/c1cccc(O)c1)c1ccc(F)cc1 | ? | -12%
COc1ccc(-c2nc3ccccc3n2Cc2ccc(C(C)C)cc2)cc1 | ? | -4%
CC(=O)N1CCc2c(sc3c2c(=O)n(Cc2ccccc2)c(=O)n3Cc2ccccc2Cl)C1 | 22µM* | -29%
CCCOC(=O)c1cccc(Nc2nc(C(=O)OCC)nc3ccccc23)c1 | i | 89µM*
CC(C)Oc1ccc(CNC(=O)Nc2ccc3c(c2)N(C)C(=O)c2ccccc2S3)cc1 | ? | -14%[57.5 µM]
Cc1cccc(NC(=O)CCN2CCN(Cc3cccc4ccccc34)CC2)c1 | ? | 79µM*
Cc1cccc(NC(=O)Cn2c(=O)oc3cc(S(=O)(=O)N4CCCCCC4)ccc32)c1 | i | -12%
COc1ccc(OCC(=O)Nc2ccc3c(C)cc(=O)oc3c2)cc1 | i | -5%
CCOc1cc(/C=C/C(=O)c2ccc(Cl)cc2)cc(Cl)c1O | i | -1%
Cc1nn(-c2ccc3nnc(C)n3n2)c2c1C(c1cccc(OC(C)C)c1)CC(=O)N2 (configuration not stated) | i | 11%
Cc1cccc(N2CCN(C(=O)CCS(=O)(=O)c3ccc4c(c3)CC(=O)N4C)CC2C)c1 (configuration not stated) | i | 79µM*
CN(C)c1ccc(C=Nc2ccc(Nc3ccccc3)cc2)cc1 | ? | -5%
CCOc1cc(/C=C(/C#N)C(=O)OCCOC)cc(Cl)c1OC | i | 6%
COc1ccc(N(C)C(=O)c2cc3c(s2)-c2ccccc2OC3)cc1 | 45µM* | -9%
CN(C)CCNc1oc(-c2cccs2)nc1C#N | i | -8%
CCCCCSc1nc2sc3c(c2c(=O)n1-c1ccccc1)CCN(C(C)=O)C3 | 25µM* | -22%
CCCCn1nnc(NC(=O)COc2ccc(C(C)(C)C)cc2)n1 | i | -5%
CC(C)(C)c1ccc(C(=S)NCCC2=CCCCC2)cc1 | i | -4%
CC(=O)N1N=C(c2ccc(C)cc2)CC1c1cn(-c2ccccc2)nc1-c1cccs1 (configuration not stated) | i | -6%
SMILES | AID inh | UDG counterscr
CCCC(=O)N1CC(=O)Nc2ccc(Cl)cc2C1c1ccc(F)cc1 (configuration not stated) | i | -1%
Cc1ccc(Cl)cc1N1CCN(C(=O)C2CCN(Cc3nc(-c4ccc(Cl)cc4)oc3C)CC2)CC1 | ? | 89µM*
COc1ccccc1N1CCN(C(=O)c2cc3c(-c4ccccc4F)nn(C)c3s2)CC1 | ? | -13%
Cc1nc2c(C(=O)NCc3ccccc3)cnn2c(C)c1Cc1ccc(F)cc1 | ? | -22%
COc1ccc(-c2ccc(CCC(=O)Nc3cc(Cl)ccc3OC)o2)cc1 | i | 3%
Cc1ccc2nc(N3C(=O)C(O)=C(C(=O)c4ccco4)C3c3ccc(O)cc3)sc2c1 (configuration not stated) | i | 2%
CCOCCCNC(=O)Cn1cc2c(n1)-c1c(oc(C(=O)N3CCCC3)c1C)CC2 | 79µM* | ?
Fc1ccc(-c2csc(NCc3ccco3)n2)cc1F | i | -12%
CCc1ccc(OCCCSc2nc(-c3ccc(C(C)(C)C)cc3)nc3cc(=O)[nH]n23)cc1 | 79µM* | -22%
CCCOc1ccc(-c2nn(-c3ccccc3)cc2C2NC(=O)NC(C)=C2C(=O)OCC)cc1 (configuration not stated) | ? | 89µM*
ClCC(Cl)C[n+]1cccc2ccccc21 (configuration not stated) | i | -7%
COc1ccc(N(C)C(=O)c2cn(C3CCCCC3)c(=O)c3c2c2ccccc2n3C)cc1 | 40µM* | ?
COC(=O)CC(NC(=O)c1cc(C)nc2c1cnn2C(C)C)c1ccc(Br)cc1 (configuration not stated) | i | 4%
O=C(c1ccc2c(Cl)c3c(nc2c1)CCCC3)N1CCN(c2cccc(Cl)c2)CC1 | 14µM* | -14%
Cn1c(-c2ccccc2)c(C(=O)COC(=O)COc2cccc3c2OC(C)(C)C3)c2ccccc21 | i | 4%
COc1cc(/C=C(/C#N)C(=O)OC(C)C)cc(Cl)c1O | i | 3%
Cc1cc(C)cc(NC(=O)Cc2c[nH]c3ccccc23)c1 | i | 0%
Cc1cccc(N2CCN(C(=O)C(C)n3nc(C)n4c(cc5occc54)c3=O)CC2)c1C (configuration not stated) | ? | -18%
CCN(C(=O)CCl)C1CCCCC1 | i | 0%
O=C(O)c1c(-c2ccccc2)oc2ccc(OCc3c(F)cccc3Cl)cc12 | 79µM* | -16%
COc1c(Cl)cc(C(=O)N(Cc2ccc(C)o2)C2CCS(=O)(=O)C2)cc1Cl (configuration not stated) | i | 89µM*
COc1ccc(N(C(=O)c2cccc(C)c2)S(=O)(=O)c2ccc(Cl)cc2)cc1 | i | ?
Cc1ccc2nc(Cl)c3cc(C(=O)NCCCN(C)Cc4ccccc4)sc3c2c1 | ? | 79µM*
Cc1cccc(NC(=O)c2c(NC(=O)C(F)(F)F)sc3c2CCCCC3)c1 | 79µM* | -9%
Cc1cccc(N2CCN(C(=O)c3c4c(nc5ccccc35)C(=O)N(C3CCCCC3)C4)CC2)c1C | 28µM* | 0%
SMILES | AID inh | UDG counterscr
OCCNc1nc(Nc2cccc(Cl)c2)nc2nccnc12 | 79µM* | 1%
Cc1ccc(N2CCN(C(=O)c3c4c(nc5ccccc35)C(=O)N(C3CCCCC3)C4)CC2)c(C)c1 | ? | 2%
CCn1cc(S(=O)(=O)c2ccc(OC)cc2)c(=O)c2cc(F)c(N3CCCCCC3)cc21 | i | -9%
COc1cccc(CNC(=O)c2oc3c(c2C)-c2nn(Cc4cccc(Cl)c4)cc2CC3)c1 | ? | -18%[57.5 µM]
CC1CCC(NC(=O)c2cc(Cl)ccn2)CC1 (configuration not stated) | i | -4%
N#Cc1cccnc1NCc1cccnc1 | i | 0%
CC(C)(C)C1CCc2nc(SCC(N)=O)c(C#N)c(C(F)(F)F)c2C1 (configuration not stated) | ? | 79µM*
O=Cc1cc(Cc2ccccc2Cl)cc(Br)c1O | 35µM* | -14%
Cc1cccc(C(=O)NNC(=S)NC(=O)c2ccc(C(C)(C)C)cc2)c1 | i | 0%
O=C(CSc1nccn1-c1cccc(Cl)c1)Nc1cccc(C(F)(F)F)c1 | 32µM* | -20%
N#Cc1ccc(NCc2ccccc2Cl)cc1 | i | -3%
COc1ccc2c(c1)Cc1sc(NC(=O)c3cccc(F)c3)nc1-2 | ? | -10%
Cc1cccn2c(=O)c3cc(C(=O)N(Cc4ccccc4)C(C)C)sc3nc12 | 79µM* | 0%
COc1ccc2c(c1)Cc1sc(NC(=O)c3cccc(Cl)c3)nc1-2 | i | -10%
CC(C)c1ccc(C(=O)NCc2ccco2)cc1 | i | 4%
CCC1CCCCN1S(=O)(=O)c1ccc2c(c1)CCCN2C(C)=O (configuration not stated) | i | 0%
